Drawing on the antibiotic and cytotoxicity screens of Wong et al. (2023), this text covers cytotoxicity call for 64 compounds.

Each structure is given as a SMILES string. Among all 39,000 compounds or so, about 3,300 (8.5%) were called active. Many of the other results were omitted from the sample, so actives are more common in it than they were.

In the experiment the test system is HepG2. Briefly: cytotoxicity call (relative viability < 0.9). The conditions noted are these: 10 µM.
`C[C@H]1CN([C@@H](C)CO)C(=O)c2cccc(NC(=O)c3ccc(-c4nccs4)cc3)c2O[C@H]1CN(C)S(C)(=O)=O`: the cytotoxicity call was “inactive”. The result for `C[C@H](CO)N1C[C@H](C)[C@@H](CN(C)C(=O)Nc2ccc3c(c2)OCO3)OCCCC[C@H](C)Oc2ccc(NS(=O)(=O)c3ccc(F)cc3)cc2C1=O` reads “inactive”; that for `C[C@H]1CN([C@@H](C)CO)C(=O)c2cc(NC(=O)Nc3cccc4ccccc34)ccc2O[C@H]1CN(C)Cc1ccc(C(=O)O)cc1`, “inactive”.

For the compound `O=c1nc[nH]c2ncccc12`, the cytotoxicity call is “inactive”. The value for `COc1ccc(NC(=O)Nc2ccc3c(c2)C(=O)N([C@H](C)CO)C[C@H](C)[C@@H](CN(C)S(C)(=O)=O)O3)cc1` was “inactive”. The value for `C[C@@H]1CN([C@@H](C)CO)C(=O)Cc2cc(NC(=O)Cn3cnnn3)ccc2O[C@H]1CN(C)C(=O)Nc1ccccc1` was “inactive”. The value for `C[C@@H]1CCCCO[C@H](CN(C)Cc2ccccc2)[C@@H](C)CN([C@@H](C)CO)C(=O)c2cc(NC(=O)Nc3ccccc3)ccc2O1` was “inactive”; that for `C[C@@H]1CN([C@H](C)CO)C(=O)c2cc(NC(=O)Cc3ccccc3)ccc2O[C@@H](C)CCCCO[C@@H]1CN(C)Cc1ccc(C(F)(F)F)cc1` was “inactive”; that for `C[C@@H]1CCCCO[C@@H](CN(C)C(=O)Nc2ccc(C(F)(F)F)cc2)[C@H](C)CN([C@H](C)CO)C(=O)c2cc(NS(=O)(=O)c3ccc(F)cc3)ccc2O1` was “inactive”. With `Cc1noc(C)c1S(=O)(=O)Nc1ccc2c(c1)C(=O)N([C@@H](C)CO)C[C@@H](C)[C@H](CN(C)C(=O)Nc1ccc(C(F)(F)F)cc1)OCCCC[C@@H](C)O2`, the cytotoxicity call is “inactive”.

Turning to `COc1ccc(S(=O)(=O)Nc2ccc3c(c2)C(=O)N([C@@H](C)CO)C[C@@H](C)[C@H](CN(C)Cc2ccc(Cl)c(Cl)c2)OCCCC[C@@H](C)O3)cc1`, the cytotoxicity call is “active”. The value for `C[C@H]1CN([C@@H](C)CO)C(=O)Cc2cc(NC(=O)Cc3ccccc3)ccc2O[C@@H]1CN(C)S(C)(=O)=O` was “inactive”.

`CC1CCC2(OC1)OC1CC3C4CCC5CC(O)CCC5(C)C4CC(=O)C3(C)C1C2C` (centres undefined): the cytotoxicity call is “inactive”. As to `O=C(C[C@H]1C=C[C@@H](NC(=O)c2ccc(F)cc2)[C@H](CO)O1)NCc1ccncn1`, the cytotoxicity call is “inactive”. In the case of `O=C(Nc1cc(Cl)cc(Cl)c1O)c1c(O)c(Cl)cc(Cl)c1Cl`, the cytotoxicity call is “inactive”. For the compound `CCOC(=O)c1cccc([C@@H]2CC(=O)N(C(=O)OCc3ccccc3)[C@@H]2C(=O)Nc2cccc3cccnc23)c1`, the cytotoxicity call was “inactive”. The result for `CO[C@H]1CN(C)C(=O)c2ccc(NC(=O)Nc3cccc(Cl)c3)cc2OC[C@H](C)N(C(=O)Nc2c(C)noc2C)C[C@H]1C` reads “inactive”; that for `CO[C@H]1CN(C)C(=O)c2ccc(NS(C)(=O)=O)cc2OC[C@@H](C)N(C(=O)CN(C)C)C[C@@H]1C`, “inactive”; that for `C[C@@H]1CN([C@@H](C)CO)C(=O)c2cc(NC(=O)Nc3cccc4ccccc34)ccc2O[C@@H](C)CCCCO[C@H]1CN(C)C(=O)NC1CCCCC1`, “inactive”.

Consider `COc1ccc(NC(=O)Nc2ccc3c(c2)C(=O)N([C@H](C)CO)C[C@H](C)[C@H](CN(C)C(=O)Nc2cccc4ccccc24)O3)cc1`, for which the cytotoxicity call is “inactive”. The value for `Cc1cc(C)n(-c2nc(=O)cc(C)[nH]2)n1` was “inactive”; that for `CCC(=O)OC1(C(=O)CCl)C(C)CC2C3CCC4=CC(=O)C=CC4(C)C3(F)C(O)CC21C` (centres undefined) was “inactive”. The result for `O=C(C[C@@H]1CC=CCCC(=O)OC[C@@H](Cc2c[nH]c3ccccc23)NC1=O)N[C@H](CO)Cc1ccccc1` reads “inactive”; that for `COc1ccc([C@H]([C@H](Cc2ccccc2)OC(C)=O)N(C[C@H](/C=C/c2ccccc2)CC(=O)N(C)C)[C@@H](Cc2ccccc2)C(OC)OC)cc1`, “active”; that for `C[C@@H](O)[C@H](N)C(=O)O`, “active”. The value for `CC(C)(N)c1cc(C(=O)N[C@@H]2CCc3ccc(Oc4ccnc5c4CCC(=O)N5)cc3C2)cc(C(F)(F)F)c1` was “active”; that for `CN(C)Cc1nc2c([nH]1)c(=O)[nH]c(=O)n2C` was “active”. For the compound `C[C@@H]1CCCCO[C@@H](CN(C)C(=O)C2CCCCC2)[C@H](C)CN([C@H](C)CO)C(=O)c2cc(NC(=O)Cc3ccccc3)ccc2O1`, the cytotoxicity call is “inactive”. The result for `C[C@@H]1CCCCO[C@H](CN(C)S(=O)(=O)c2ccccc2)[C@H](C)CN([C@@H](C)CO)C(=O)c2cc(NC(=O)c3ccccc3)ccc2O1` reads “inactive”; that for `Cc1c(C)n2c3c(=O)[nH]c(=O)n(C)c3nc2n1C`, “inactive”.

As to `Cc1noc(C)c1S(=O)(=O)N(C)C[C@H]1Oc2ccc(NC(=O)C3CCCCC3)cc2CC(=O)N([C@@H](C)CO)C[C@H]1C`, the cytotoxicity call is “inactive”. For the compound `Cc1ccc(S[C@]2(C(=O)NCc3ccccc3)CC(=O)N(C3CCCCC3)[C@@H]2c2ccc(CO)cc2I)cc1`, the cytotoxicity call is “inactive”. The value for `O=C(C[C@@H]1C[C@H]2c3cc(NS(=O)(=O)c4ccc(F)cc4)ccc3O[C@H]2[C@H](CO)O1)NCCc1ccccc1` was “inactive”; that for `C[C@@H]1CN([C@H](C)CO)S(=O)(=O)c2ccc(Br)cc2O[C@H]1CN(C)Cc1cccc(C(=O)O)c1` was “inactive”. The result for `COc1ccc(NC(=O)N(C)C[C@@H]2Oc3ccc(NC(=O)CCCN(C)C)cc3C(=O)N([C@H](C)CO)C[C@@H]2C)cc1` reads “inactive”; that for `C[C@H](CO)N1C[C@H](C)[C@@H](CN(C)Cc2ccc(Oc3ccccc3)cc2)Oc2ccc(NC(=O)Nc3ccc4c(c3)OCO4)cc2CC1=O`, “inactive”. The result for `C[C@@H]1CN([C@@H](C)CO)C(=O)c2cc(NS(=O)(=O)c3ccc(Cl)cc3)ccc2O[C@H]1CN(C)Cc1ccc(Oc2ccccc2)cc1` reads “inactive”; that for `C[C@@H]1CN([C@@H](C)CO)C(=O)c2cc(NC(=O)c3ccccc3)ccc2O[C@@H](C)CCCCO[C@H]1CN(C)CC1CCCCC1`, “active”.

Consider `C[C@H]1CN([C@@H](C)CO)C(=O)c2cc(NS(C)(=O)=O)ccc2O[C@H]1CN(C)C(=O)Nc1ccc(F)cc1`, for which the cytotoxicity call was “inactive”.

For the compound `CC(=O)N1[C@@H]2c3cccc(=O)n3C[C@H]1[C@H](CO)[C@H]2C(=O)N1CCc2ccccc2C1`, the cytotoxicity call is “inactive”. The result for `C[C@H]1CN([C@@H](C)CO)C(=O)Cc2cc(NC(=O)NC3CCCCC3)ccc2O[C@H]1CN(C)Cc1ccc(Oc2ccccc2)cc1` reads “active”. The value for `COc1ccc(CN(C)C[C@H]2OCCCC[C@@H](C)Oc3ccc(NC(=O)Cc4ccccc4)cc3C(=O)N([C@H](C)CO)C[C@H]2C)cc1` was “inactive”; that for `C[C@H](CO)N1C[C@H](C)[C@H](CN(C)Cc2ccc(Cl)c(Cl)c2)Oc2ccc(NC(=O)Nc3ccccc3)cc2CC1=O` was “active”; that for `Cc1noc(C)c1S(=O)(=O)Nc1cccc2c1O[C@@H](CN(C)S(=O)(=O)c1cn(C)cn1)[C@@H](C)CN([C@H](C)CO)C2=O` was “inactive”. In the case of `Cc1cc(C(=O)O)c(=O)[nH]c1C`, the cytotoxicity call is “inactive”. The value for `CC(C)NC(=O)Nc1ccc2c(c1)C(=O)N([C@H](C)CO)C[C@@H](C)[C@H](CN(C)Cc1ccc(C(F)(F)F)cc1)OCCCC[C@H](C)O2` was “active”. The value for `C[C@H]1CN([C@@H](C)CO)C(=O)CCCn2cc(nn2)CO[C@@H]1CN(C)C(=O)Nc1ccnc(N2CCOCC2)c1` was “inactive”. The value for `O=S(=O)(c1cccc(OC(F)F)c1)N1[C@@H]2CC[C@@H](C2)[C@H]1c1nc2cccc(OCc3ccccc3)c2[nH]1` was “inactive”; that for `C[C@@H]1CCCCO[C@H](CN(C)Cc2ccccc2)[C@@H](C)CN([C@@H](C)CO)C(=O)c2cc(NC(=O)Nc3ccc(C(F)(F)F)cc3)ccc2O1` was “active”; that for `Cc1noc(C)c1NC(=O)N(C)C[C@H]1Oc2c(NS(=O)(=O)c3c(C)noc3C)cccc2C(=O)N([C@@H](C)CO)C[C@H]1C` was “inactive”. As to `C[C@@H]1CN([C@@H](C)CO)S(=O)(=O)c2ccc(C#Cc3ccccc3)cc2O[C@@H]1CN(C)S(=O)(=O)c1ccccc1F`, the cytotoxicity call was “inactive”.

Regarding `O=C(C[C@H]1CC[C@@H]2NC[C@@H](O)COC[C@H]2O1)NCCN1CCCCC1`, the cytotoxicity call was “inactive”. With `CC(C)NC(=O)N(C)C[C@@H]1Oc2c(NC(=O)Nc3ccc4c(c3)OCO4)cccc2C(=O)N([C@@H](C)CO)C[C@@H]1C`, the cytotoxicity call was “inactive”.

On to `COc1ccc(NC(=O)N(C)C[C@H]2Oc3c(NC(=O)C4CCOCC4)cccc3C(=O)N([C@@H](C)CO)C[C@H]2C)cc1`, for which the cytotoxicity call is “inactive”. The result for `CN1C[C@@H](O)COC[C@H]2O[C@@H](CC(=O)N3CCN(c4ccccc4)CC3)CC[C@@H]21` reads “inactive”; that for `C[C@H]1CCCCO[C@@H](CN(C)Cc2ccc(C(=O)O)cc2)[C@@H](C)CN([C@@H](C)CO)C(=O)c2cc(NC(=O)C3CCCCC3)ccc2O1`, “inactive”. The value for `Cc1ccc(S[C@]2(C(=O)NC(C)C)CC(=O)N(Cc3ccccc3Cl)[C@@H]2c2ccc(CO)cc2I)cc1` was “inactive”. The result for `CC(C)NC(=O)N(C)C[C@H]1Oc2c(NC(=O)Nc3ccc4c(c3)OCO4)cccc2C(=O)N([C@@H](C)CO)C[C@H]1C` reads “inactive”; that for `COC(=O)[C@@H](O)c1ccccc1`, “inactive”. For the compound `NC[C@@](O)(CS(=O)(=O)O)c1ccc(Cl)cc1`, the cytotoxicity call was “inactive”. The value for `O=C([O-])CCC(=O)OCC(NC(=O)C(Cl)Cl)C(O)c1ccc([N+](=O)[O-])cc1.[Na+]` (centres undefined) was “active”; that for `CCCC#Cc1ccc2c(c1)O[C@@H](CN(C)S(=O)(=O)c1cccc(OC)c1)[C@@H](C)CN([C@@H](C)CO)S2(=O)=O` was “inactive”; that for `CN1CCc2cccc3c2C1Cc1ccc(O)c(O)c1-3.Cl` (centres undefined) was “active”. As for `C[C@@H]1CN([C@@H](C)CO)S(=O)(=O)c2ccc(-c3ccccc3F)cc2O[C@H]1CN(C)S(C)(=O)=O`, the cytotoxicity call was “inactive”.
